Bfl-1 A1 inh: inhibitors of the anti-apoptotic protein A1, read as caspase activation. MEF A1-2A-BIM cells, Caspase-Glo 3/7 luminescence, 3 h; percent of clofoctol response, vehicle zero. caspase activation, % (test concentration not listed). actives 0.066% (n = 330,000). AID 2462;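 active means over half of replicate activation scores above 10%, or exactly half above 10 with the replicate mean above 10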
GRK2 inh: blocks RNA aptamer binding to human GRK2 | P25098 | bead flow cytometry, FAM-aptamer displacement from GRK2 | inhibition of aptamer binding, % at 10 µM | actives 0.59% (n = 330,000) | AID 488847;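 active means inhibition of aptamer binding above 40%, roughly 3 SD of noise, on plates passing a quality check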;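 further: median bead fluorescence of bound FAM aptamer so fluorescent compounds give negative values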
Target sequence (P25098 whole entry, looked up): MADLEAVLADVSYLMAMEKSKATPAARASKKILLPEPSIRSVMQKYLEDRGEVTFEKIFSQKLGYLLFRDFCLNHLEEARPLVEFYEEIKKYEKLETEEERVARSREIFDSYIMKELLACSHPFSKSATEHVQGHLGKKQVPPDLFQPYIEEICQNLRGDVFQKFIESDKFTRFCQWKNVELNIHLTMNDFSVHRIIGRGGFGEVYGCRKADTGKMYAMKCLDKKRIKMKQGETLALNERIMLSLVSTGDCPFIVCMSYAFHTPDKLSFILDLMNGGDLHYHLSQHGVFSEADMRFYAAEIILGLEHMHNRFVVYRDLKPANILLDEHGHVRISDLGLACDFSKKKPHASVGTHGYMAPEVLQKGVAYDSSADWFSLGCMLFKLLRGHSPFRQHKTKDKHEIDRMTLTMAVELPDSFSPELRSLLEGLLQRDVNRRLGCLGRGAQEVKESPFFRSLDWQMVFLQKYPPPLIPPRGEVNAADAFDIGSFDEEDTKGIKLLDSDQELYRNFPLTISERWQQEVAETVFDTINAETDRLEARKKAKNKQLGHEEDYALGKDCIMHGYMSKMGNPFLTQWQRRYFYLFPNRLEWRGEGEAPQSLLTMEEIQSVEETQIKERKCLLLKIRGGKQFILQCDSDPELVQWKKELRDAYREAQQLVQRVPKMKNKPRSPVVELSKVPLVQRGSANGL
NTR1 agonist: agonists of human neurotensin receptor NTR1. NTR1-U2OS beta-arrestin-GFP spot imaging, agonist mode. activation, % at 20 µM. actives 0.17% (n = 330,000). P30989;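 active means activation at or above 40% of the spot to cytoplasm intensity ratio, with at least 20 cells analyzed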;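 further: 0% = DMSO without peptide and 100% = 100 nM NTR1 peptide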
VLA-4 inh: inhibition in a human VLA-4 binding assay; actives 0.2% (n = 330,000); P13612; AID 2557; inhibition, % (about 7 µM as worked out from the volumes in the protocol); VLA-4 expressing cells, ligand binding flow cytometry; in the data active means inhibition above about 50%
Beta2AR agonist: human beta-2 adrenergic receptor agonism by FAP; P07550; Am2.2-beta2AR cells, FAP receptor internalization, flow cytometry; response, % (test concentration not listed); actives 0.43% (n = 340,000);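 active means response above a set limit, near 3 SD of response in nonfluorescent compounds, cut at about 42% in these data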
Starred values were filed as active, the others as inactive; ? = inconclusive; . = no result shown; ! = not confirmed by another sample. Most compounds without a hit are left out; they make up all but 1.3% or so of the library.

SMILES	Bfl-1 A1 inh	GRK2 inh	NTR1 agonist	VLA-4 inh	Beta2AR agonist
CC(C)Oc1ccc(C(=O)NN2C(=O)NC3(CCCCC3)C2=O)cc1	2	1	-2	7	-5
CC(C)(C)C1C/C(=C/c2ccccn2)C(=O)/C(=C/c2ccccn2)C1 (stereo unspecified)	?	0	39	39	85*
O=C(O)c1ccc(N/N=C/c2cc3cc4c(cc3nc2Cl)OCCO4)cc1	-5	2	-1	4	45*
CCOc1ccc(NS(=O)(=O)c2ccc(C(=O)N(C)CC(=O)Nc3ccccc3Br)cc2)cc1	.	.	.	.	2
Cc1ccc2c(=O)n3c(nc2c1)C(Cc1ccccc1)NC(=O)c1ccc(Cl)cc1-3 (stereo unspecified)	0	1	3	-1	.
COc1ccc(CC(=O)Nc2ccc(-c3nnc(-c4ccccc4)o3)cc2)cc1OC	.	0	-1	5	1
COc1cccc(/C=C2\SC(=S)N(CCCC(=O)N3CCCC3)C2=O)c1	-5	55*	5	2	-9
C=Cc1c(C)c2cc3[nH]c(cc4nc(cc5nc(cc1[nH]2)C(C)=C5CCC(=O)O)C(CCC(=O)O)=C4C)c(C)c3C=C	1	6	-2	0	45*!
CCOC(=O)C1CCCN(C2CC(=O)N(c3ccc(N4C(=O)CC(N5CCCC(C(=O)OCC)C5)C4=O)cc3)C2=O)C1 (stereo unspecified)	0	7	0	4	-3
COc1cccc(/C=C2\SC(=S)NC2=O)c1OS(=O)(=O)c1ccc(NC(C)=O)cc1	1	0	0	0	77*
CC(=O)N(C1=C(Cl)C(=O)c2ccccc2C1=O)C1CCCCC1	2	0	13	4	64*
O=C(N/N=C/c1cn(-c2ccccc2)nc1-c1cc2ccccc2o1)c1ccncc1	-2	0	9	-13	8
COc1ccc(NC(=O)CCCNC(=O)c2ccc(Cl)cc2)cc1S(=O)(=O)N1CCOCC1	.	.	.	.	8
O=C1OC(c2ccc3c(c2)OCO3)=N/C1=C\c1ccc(C(=O)O)cc1	0	53*	-1	0	5
CC(C)(C)C1=CC=C(C(C)(C)C)C(=O)C1=O	6.4*	0	0	9	.
C[C@@H](NCCCn1ccc(NC(=O)OCc2ccccc2)nc1=O)c1cccc2ccccc12	.	.	.	.	44*
CC(C)c1ccc(N(CC(=O)NCCCN2CCOCC2)S(=O)(=O)c2ccccc2)cc1	.	.	2	.	-2
O=C(NC(=S)Nc1cccc(Cl)c1N1CCCCC1)c1cccs1	0	1	35	-27	3
CC1CCC(NC(=O)C(C)N2C(=O)C3CCCCC3C2=O)CC1 (stereo unspecified)	0	0	0	3	-1
Cc1cc(C)c(NC(=O)CNC(=O)c2cc([N+](=O)[O-])ccc2N2CCOCC2)c(C)c1	3	1	0	-4	-2
c1ccc(CCNc2ccnc3cc4ccccc4cc23)cc1	.	.	.	.	81*
COc1ccc(-c2nn(-c3ccccc3)cc2/C=C/C(=O)OCC(=O)Nc2ccccc2C#N)cc1	24*	0	15	-2	14
CC1(C)OC(=O)C(=Cc2ccc(-c3ccc(S(N)(=O)=O)cc3)o2)C(=O)O1	6.1*	0	-1	13	2
Cc1nnc(NN2CCOCC2)[nH]c1=O	0	0	-1	14	0
CN(C)S(=O)(=O)c1ccc(N2CCCC2)c(C(=O)OCC(=O)N2CCN(c3ccccc3)CC2)c1	0	1	3	4	5
SMILES	Bfl-1 A1 inh	GRK2 inh	NTR1 agonist	VLA-4 inh	Beta2AR agonist
Cc1cccc(S(=O)(=O)Nc2nc3ccccc3nc2OC(C)C)c1	1	58*	0	9	-8
COc1cc(NC(=O)c2ccccc2)c(OC)cc1NC(=O)Cc1ccc(Br)cc1	12*	0	12	-1	-3
CNC[C@@H](CC1CCCCC1)NC[C@H](CC(C)C)NCCc1cccc(C(F)(F)F)c1	0	.	10	.	43*
O=C(Nc1ccc(Cl)cc1)c1nc[nH]c1C(=O)NCCCCNC(=O)c1[nH]cnc1C(=O)Nc1ccc(Cl)cc1	0	0	4	-1	6
Cc1ccccc1Nc1nc(-c2cccnc2)nc2ccccc12	0	0	3	-8	-8
CNc1nc(N)c([N+](=O)[O-])c(Nc2ccccc2OC)n1	0	6	5	0	7
CCOc1cccc(C(=O)Nc2cccc(-c3nnc(-c4ccc(C)cc4)o3)c2)c1	20*	0	12	-55	-3
O=C(O)c1ccc(N/N=C/C=C/c2ccc([N+](=O)[O-])o2)cc1	-1	91*	-3	-42	-40
O=C(CC1C[C@H](C(=O)N2CCCCC2)[C@@]2(CCc3ccccc3)c3[nH]c4ccccc4c3CCN2C1=O)NCCc1ccccn1 (stereo partly specified)	.	.	.	.	7
CCOC(=O)C1CCN(c2nc(N)c3c(N)nc(SCC(=O)O)cc3c2C#N)CC1	.	.	.	.	37
CCOC(=O)C1(Cc2cccc(F)c2)CCN(C(=O)Cn2cnnn2)CC1	0	0	1	2	-5

Screens: PubChem BioAssay, several laboratories
